# Assay outcomes: PubChem, National Center for Advancing Translational Sciences (NCATS)
# Sampled rows, rich in hits. Any-hit rate of the full collection: about 12%.
# Sfp inh – inhibitors of Bacillus subtilis Sfp phosphopantetheinyl transferase; AID 1490; Biochemical Sfp PPTase activity, qHTS; Potency, µM, inactives show largest response in the series, negative = inhibition, hits mostly inhibitors; Q9F4F7; hit rate 3.5% among 310,000;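 also: the enzyme is Sfp with the accession as filed and its product quenches rhodamine fluorescence; 0% = enzyme reaction without inhibitor and -100% = no enzyme wells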
#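 Sfp 15 nM + cpd, 15 min RT; start w/ rhodamine-CoA 5 uM, BHQ-2-YbbR 12.5 uM (final); 50 mM Hepes pH 7.6, 10 mM MgCl2, 0.01% NP-40, 0.01% BSA; read 525/598 nm at 0 and 30 min.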
# JMJD2A Tudor inh – inhibitors of human JMJD2A Tudor domain; O75164; AlphaScreen JMJD2A-Tudor / H3K4me3 peptide binding; Potency, µM (series often up to 114 µM), for inactives: at the highest dose activity change, negative = inhibition, usual class: inhibitors; hit rate 4.4% among 390,000; AID 504339; also: % is scaled to controls: 0 for no effect and ±100 for the full control effect; nearly all actives have a fitted effect of over 50% in size
# L3MBTL1 block – L3MBTL1 (human) inhibition; Potency, µM (top dose mostly 57.1 µM), inactives show top-dose activity, negative = inhibition, hits mostly inhibitors; hit rate 0.66% among 230,000; Q9Y468; AlphaScreen L3MBTL1–H3K9me1 peptide binding; also: % is scaled to controls: 0 for no effect and ±100 for the full control effect; nearly all actives have a fitted effect of over 60% in size
#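 L3MBTL1 50 nM + b-AHA-H3(1-15)K9me1 75 nM, 30 min RT; compound added, 30 min RT; streptavidin donor/Ni-chelate acceptor beads 10 ug/mL each final, 30 min RT dark; AlphaScreen read.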
# HP1b chromo inh – HP1-beta chromodomain-methylated histone interaction inhibition | AlphaScreen HP1-beta / biotin-H3K9me3 peptide binding | P83916 | Potency, µM (highest dose often 114 µM), inactives show top-dose activity change, negative = inhibition, usual class: inhibitors | hit rate 0.56% among 390,000 | AID 540317; also: nearly all actives have a fitted effect of over 70% in size
# Target sequence (P83916 whole entry, looked up): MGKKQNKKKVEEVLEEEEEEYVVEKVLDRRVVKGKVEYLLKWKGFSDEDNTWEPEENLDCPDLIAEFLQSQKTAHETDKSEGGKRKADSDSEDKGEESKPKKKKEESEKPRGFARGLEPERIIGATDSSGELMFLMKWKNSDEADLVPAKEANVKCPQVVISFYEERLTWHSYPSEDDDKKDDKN
#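 HP1-beta protein (50 nM final) preincubated 30 min at room temperature with biotinylated H3(1-18)K9me3 peptide (50 nM) in PBS pH 7.4, 0.01% Tween-20, then compound added for 30 min. AlphaScreen streptavidin donor/nickel chelate acceptor beads (10 ug/mL final), 30 min dark, luminescence read.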
# BAZ2B block – BAZ2B (human) inhibition. Q9UIF8. AID 504333. hit rate 4.4% among 360,000. AlphaScreen BAZ2B-H3K14Ac peptide displacement. Potency, µM (series often up to 114 µM), without a hit: top-dose activity change, negative = inhibition, hits mostly inhibitors; also: % is scaled to controls: 0 for no effect and ±100 for the full control effect; nearly all actives have a fitted effect of over 60% in size
#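 Complex of BAZ2B and biotin-H3K14Ac (50 nM apiece) forms over 30 min at RT, then faces library compounds up to 110 uM for another 30 min; AlphaScreen beads added, 20 min dark incubation, luminescence read.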
# G9a inh – G9a (human) methyltransferase inhibition | G9a H3K9 monomethylation, AlphaScreen, 2 h | Q96KQ7 | Potency, µM (series often up to 102 µM), inactives show top-dose activity, negative = inhibition, actives largely listed as inhibitors | hit rate 8.8% among 350,000; also: % is scaled to controls: 0 for no effect and ±100 for the full control effect; nearly all actives have a fitted effect of over 75% in size
# Target sequence (Q96KQ7 913-1193 limits assumed): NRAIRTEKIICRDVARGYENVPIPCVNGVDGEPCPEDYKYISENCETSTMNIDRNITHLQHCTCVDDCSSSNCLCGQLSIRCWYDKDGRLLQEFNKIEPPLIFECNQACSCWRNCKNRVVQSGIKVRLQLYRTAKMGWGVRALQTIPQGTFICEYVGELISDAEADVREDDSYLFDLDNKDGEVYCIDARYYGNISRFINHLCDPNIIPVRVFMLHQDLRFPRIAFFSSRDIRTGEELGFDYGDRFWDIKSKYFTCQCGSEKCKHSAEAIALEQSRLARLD
#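 Readings reflect AlphaScreen signal from monomethyl-H3K9 antibody detection. HMT at 20 nM; substrate b-H3K9 500 nM; cofactor SAM 20 uM; 2 h RT reaction; compounds tested as titrations in qHTS with 15 min preincubation.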
# Active calls of the source: *; ? = inconclusive; . = not tested or not shown; ! = a repeat was not active; [ ] = another dose, or the depositor's remark. Calls follow the shape of the dose curve; as a rule, active = well fitted curve in the direction sought with a large enough effect; inconclusive = small, poorly fitted or top-dose-only effect, or another doubt; inactive = no such curve, though single readings can be large; an effect the other way counts as inactive or inconclusive. Potency is read from the fitted curve at half-maximal effect.
SMILES,Sfp inh,JMJD2A Tudor inh,L3MBTL1 block,HP1b chromo inh,BAZ2B block,G9a inh
Cc1ccc(NS(=O)(=O)c2ccc3c(c2)N(C)C(=O)CO3)cc1C,.,-2.8%,.,.,.,.
Fc1ccc(-c2csc(Nc3ccccn3)n2)cc1,-13.0%,-27.2%,-1.0%,28.7%,-38.8%,79.4µM*
Cc1ccc(NS(=O)(=O)c2ccc3nc(-c4ccccc4)[nH]c3c2)c(Cl)c1,.,1.0%,.,40.6%,1.7%,4.5%[59 µM]
COc1ccc(NC(=O)N2CCC3(CC2)CCN(S(C)(=O)=O)CC3)cc1,23.9%,.,.,.,.,-0.8%[12.7 µM]
COc1ccc(NC(=O)CC2C(=O)N(c3cccc(OC)c3)C(=O)N2Cc2cccnc2)cc1 (stereo not drawn),.,-13.1%,.,10.8%,-12.4%,-9.0%[59 µM]
CCSc1nc(C)c(C(C)=O)cc1C#N,8.8%,6.8%,.,52.7%,?,17.8%
NC(=NCCCCCCN=C(N)/N=C(\N)Nc1ccc(Cl)cc1)/N=C(\N)Nc1ccc(Cl)cc1,28.2µM*!,-31.7%,1.6%,23.2%,-28.1%,14.1µM*!
Cn1cnc2nc(NCCO)nc(NCc3ccccc3)c21,4.7%,.,.,.,.,30.7%[59 µM]
O=C(O)CSc1c(-c2ccccc2)c2cc(Cl)ccc2[nH]c1=O,70.8µM*,-6.9%,7.8%,37.3%,-7.2%,-3.3%[59 µM]
CS(=O)(=O)CCSc1ncccc1C(=O)NCc1cccs1,23.2%,-7.6%,12.4%,31.3%,1.0%,1.3%
C=CCN(CC=C)c1cnn(-c2nc3ccccc3[nH]2)c(=O)c1Cl,-10.1%,-20.5%,.,32.6%,?,?
Cc1cccc(NC(=O)CCN2CCN(c3ccccc3F)CC2)c1,.,-19.9%,.,45.4%,4.5%,4.4%[59 µM]
O=c1c2cc(NC(=S)NCCN3CCCCCC3)ccc2nc2n1CCCCC2,2.8%,-31.9%,-4.5%,6.5%,-20.5%,?
COc1ccc([N+](=O)[O-])cc1NC(=O)CCSCCc1ccccn1,21.4%,-4.9%,.,33.0%,2.6%,?
Cc1cc(SCC(=O)c2ccc(O)c(O)c2)nc2ccccc12,-9.2%,?,-18.0%,?,17.8µM*,10µM*
O=[N+]([O-])C(=C1Nc2ccccc2N1)/C(Cl)=C(/Cl)Br,-19.5%,17.8µM*,-6.9%,?,?,7.94µM*
COc1ccc(NC(=O)CSc2nnnn2-c2ccccc2OC)c(OC)c1,7.6%,-12.0%,3.9%,15.3%,-7.8%,-10.5%
COc1ccc(N2CCN(C(=O)c3cn(CC(C)C)c(=O)c4c3c3ccccc3n4C)CC2)cc1,.,35.5µM*,.,?,25.1µM*,?
CCOC(=O)c1cc(-c2ccc(OC)cc2)n(CCC(=O)NC2CCN(Cc3ccccc3)CC2)c1C,5.8%,?,-1.3%,-32.9%,39.8µM*,?
COc1ccc(NC(=O)CN(C)C(=O)c2cccc(S(=O)(=O)N3CCN(c4ccc(F)cc4)CC3)c2)cc1,.,-30.5%,.,10.3%,.,.
COc1ccc(F)cc1C1=CC(=O)C[C@H](c2ccc3c(c2)OCO3)C1,.,-23.1%,-5.6%,21.3%,-0.7%,-0.8%[0.501 µM]
Cc1ccc2nc(NCc3ccco3)c(C=NCc3ccco3)c(=O)n2c1,-2.1%,0.6%,?,30.6%,50.1µM*,2.8%[59 µM]
COc1ccc(OC)c(C(=O)CSc2nc3cccnc3n2C)c1,79.4µM*,-9.3%,4.7%,42.2%,10.5%,-27.5%[12.7 µM]
Cc1ccc(NC(=O)Cn2c(=O)n(Cc3nc(C)no3)c(=O)c3cc4c(cc32)OCO4)cc1,.,-5.2%,.,34.1%,-15.1%,?
C/C(=N\NC(=O)c1ccncc1)c1cccc(NC(=O)c2ccc(Cl)s2)c1,4.2%,-7.6%,.,24.5%,-22.6%,17.1%
SMILES,Sfp inh,JMJD2A Tudor inh,L3MBTL1 block,HP1b chromo inh,BAZ2B block,G9a inh
CCOCCCn1c(SCC(=O)Nc2ccc(OC)cc2)nc2ccccc2c1=O,50.1µM*,0.0%,-1.9%,-20.7%,0.3%,31.6µM*
Cn1cc(/C=C2\SC(=O)NC2=S)c2ccccc21,31.6µM*,?,-5.7%,?,31.6µM*,.
Cc1cnc(C(=O)OCc2nc3ccsc3c(=O)[nH]2)cn1,.,56.2µM*,?,-24.8%,50.1µM*,16.4%[12.7 µM]
Cc1ccc(S(=O)(=O)Nc2ccc(S(=O)(=O)N3CCOCC3)cc2)cc1[N+](=O)[O-],18.9%,-11.4%,.,16.2%,4.3%,14.5%
COc1ccc(N2CCN(CC(O)COc3cc(C)cc(C)c3)CC2)cc1 (stereo not drawn),1.0%,?,.,-15.7%,39.8µM*,39.8µM*
Cc1ccc(-n2cc(C(C)(C)C)[nH]c2=S)cc1,-12.6%,44.7µM*,-1.1%,?,?,-12.3%[2.33 µM]
COc1ccc(-n2nnnc2SCC(=O)c2ccc(O)c(O)c2)cc1,-9.6%,?,?,?,?,?
Cc1csc(CNC(=O)CC2C(=O)NCCN2Cc2ccc(F)cc2Cl)n1 (stereo not drawn),-22.9%,-3.7%,.,33.4%,1.7%,55.3%
CCOC(=O)c1c(C)n(C)c2ccc(OC)c(NC(=O)CN3CCN(C(=O)c4ccco4)CC3)c12,7.4%,-6.9%,-7.2%,28.8%,-11.5%,31.6µM*
COc1ccc(CNCc2cc(C)c(OC)cc2C)c(OC)c1,-11.1%,20µM*,26.0%,?,50.1µM*,.
CCC(CC)c1nnc(NC(=O)COc2ccc3c(C)cc(=O)oc3c2)s1,5.1%,-8.5%,10.8%,12.4%,-12.7%,-10.9%[0.0925 µM]
C(=N\NC1=NCCN1)/c1ccncc1,-3.1%,?,-5.5%,7.4%,?,39.8µM*
CCCCOc1ccccc1C1NC(=O)NC(C)=C1C(=O)OCc1ccco1 (stereo not drawn),-8.2%,-23.0%,8.0%,15.0%,6.1%,22.4µM*
COc1ccc2oc(-c3ccc(C)c(NC(=O)Cc4ccc(Cl)cc4)c3)nc2c1,.,-6.3%,.,29.2%,-3.1%,3.4%[59 µM]
O=[S+]([O-])(/C=C/c1nc(Nc2cc(F)cc(F)c2)c2ncn(CC(F)F)c2n1)c1ccccc1,.,-15.1%,.,.,.,.
Cc1cc(=O)n2nc(N3CCCC(C(=O)NC4CCC(C)CC4)C3)sc2n1 (stereo not drawn),-8.0%,-3.8%,.,23.5%,-1.9%,1.6%[0.0925 µM]
O=C(NC1(C(F)(F)F)N=C2SCCN2C1=O)C1CCCCC1 (stereo not drawn),63.1µM*,-2.0%,-12.4%[11.4 µM],68.0%,1.2%,9.3%[59 µM]
CCOc1ccc(C2C(=O)N(C3CCCCCC3)CC(=O)N2CCc2ccccc2)cc1OC (stereo not drawn),.,-26.9%,.,-15.1%,-12.8%,?
CCC(C)Sc1nnc(NS(=O)(=O)Cc2ccccc2)s1 (stereo not drawn),9.3%,-8.2%,-0.6%,44.4%,-23.8%,31.6µM*
O=C(CN1c2ccccc2Sc2ccccc21)NNC(=S)Nc1ccc(Cl)cc1,4.6%,?,.,?,?,28.2µM*
Cc1nc(N)sc1-c1csc(Nc2ccc(S(N)(=O)=O)cc2)n1,-15.3%,?,-10.9%,-3.4%,50.1µM*,?
Cc1oc(C)c2c(=O)cc(-c3ccc4c(c3)OCO4)cc(OC(=O)c3ccccc3Cl)c12,.,63.1µM*,.,-3.9%,44.7µM*,?
COC(=O)c1ccc(C2NC(C(=O)O)CS2)cc1 (stereo not drawn),56.2µM*,6.31µM*,.,-63.1%,?,3.55µM*
